Source: PubChem (several laboratories)
Mcl1-Bid inh – Mcl-1/Bid interaction inhibition | Q07820 | TR-FRET Mcl-1/Bid-Dy647 peptide binding, 1536-well | inhibition, % at 21.7 µM | 0.97% of 220,000 active;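 active means compounds that cut the binding signal by more than half at the single screening dose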;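 further: His-tagged Mcl-1 with europium anti-His antibody binding Bid BH3 peptide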
Target sequence (Q07820 whole entry, looked up): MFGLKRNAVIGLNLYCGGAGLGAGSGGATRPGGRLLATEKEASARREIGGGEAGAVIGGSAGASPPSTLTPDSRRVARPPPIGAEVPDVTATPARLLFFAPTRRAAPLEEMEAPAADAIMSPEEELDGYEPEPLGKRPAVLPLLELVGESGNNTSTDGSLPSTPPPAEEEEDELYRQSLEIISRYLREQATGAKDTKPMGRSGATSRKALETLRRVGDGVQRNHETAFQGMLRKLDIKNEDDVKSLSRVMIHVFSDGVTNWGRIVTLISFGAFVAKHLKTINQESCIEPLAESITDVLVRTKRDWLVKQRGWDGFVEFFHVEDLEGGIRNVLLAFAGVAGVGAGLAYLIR
Mcl1-Noxa inh – disrupts binding of human Mcl-1 to Noxa peptide; AID 1022; inhibition, % at 21.7 µM; TR-FRET Mcl-1/Noxa peptide binding, 2 h; 1.5% of 220,000 active;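 active means compounds that cut the protein-peptide binding signal by more than 50% relative to plate controls in a single-dose test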;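 further: His-tagged Mcl-1 with rhodamine Noxa BH3 peptide and terbium anti-His antibody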
NCF1 inh – inhibitors of human p47phox binding; P14598; p47phox/p22phox peptide binding, fluorescence polarization, 2 h; inhibition, % at 24.7 µM; 0.53% of 220,000 active; AID 1274
Target sequence (P14598 whole entry, looked up): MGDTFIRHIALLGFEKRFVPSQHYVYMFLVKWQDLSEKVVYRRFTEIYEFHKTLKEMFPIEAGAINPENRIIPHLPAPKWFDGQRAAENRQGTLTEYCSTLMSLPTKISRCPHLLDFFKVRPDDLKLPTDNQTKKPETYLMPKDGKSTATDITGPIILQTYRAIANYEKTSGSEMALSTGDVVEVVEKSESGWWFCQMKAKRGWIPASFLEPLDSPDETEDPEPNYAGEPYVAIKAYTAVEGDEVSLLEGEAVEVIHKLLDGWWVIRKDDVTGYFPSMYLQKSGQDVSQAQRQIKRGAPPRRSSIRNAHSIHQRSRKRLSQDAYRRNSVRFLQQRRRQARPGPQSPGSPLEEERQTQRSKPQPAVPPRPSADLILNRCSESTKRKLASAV
Bim-Mcl-1 – human Bim-Mcl-1 interaction inhibition. inhibition, % at 10 µM. Q07820. 0.1% of 190,000 active. Bead-based flow cytometry, Bim peptide-Mcl-1 binding; in the data active means inhibition above about 40%
14-3-3 Bad inh – disrupts binding of bovine 14-3-3 zeta to phospho-Bad peptide; 0.71% of 220,000 active; inhibition, % at 21.7 µM; P63103; TR-FRET 14-3-3zeta/Dy647-pBad peptide displacement, 1 h; AID 781;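 active means inhibition above about 70%, limit read from the data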
eIF4E-4G inh – eIF4E/eIF4G interaction inhibition in translation initiation. P63073+Q04637. TR-FRET eIF4E-eIF4GI(517-606) binding, 2 h. inhibition, % at 21.7 µM. 0.37% of 220,000 active
Hits are given with their value; ! = not confirmed by another sample. A selection: hits, their analogues and other compounds. The true share with any hit is near 3.4%.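 How the source made its calls, unless noted: active means inhibition above about 30% (limit read from the data); inactive means the rest.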

Results for O=C1/C(=C\c2ccc(O)cc2)SC(=S)N1c1cccnc1 ?
Mcl1-Bid inh: inactive; Mcl1-Noxa inh: 73.1; NCF1 inh: inactive; Bim-Mcl-1: inactive; 14-3-3 Bad inh: inactive; eIF4E-4G inh: inactive

Results for CC(NC(=O)c1ccc(F)cc1)c1ccc(F)cc1 (stereo not given) ?
Mcl1-Bid inh: inactive; Mcl1-Noxa inh: inactive; NCF1 inh: inactive; Bim-Mcl-1: inactive; 14-3-3 Bad inh: inactive; eIF4E-4G inh: inactive

Results for CCC(C)NC(=O)c1csc2c1CCCCC2 (stereo not given) ?
Mcl1-Bid inh: inactive; Mcl1-Noxa inh: inactive; NCF1 inh: inactive; Bim-Mcl-1: inactive; 14-3-3 Bad inh: inactive; eIF4E-4G inh: inactive

How did CCC(=O)N1CCCc2cc(S(=O)(=O)N3CCN(c4ccccc4F)CC3)ccc21 do in these assays?
Mcl1-Bid inh: inactive; Mcl1-Noxa inh: 65.2; NCF1 inh: inactive; Bim-Mcl-1: inactive; 14-3-3 Bad inh: inactive; eIF4E-4G inh: inactive

Results for COc1ccc(/C=N/n2c(N)nc3ccccc32)cc1OC ?
Mcl1-Bid inh: inactive; Mcl1-Noxa inh: inactive; NCF1 inh: inactive; Bim-Mcl-1: inactive; 14-3-3 Bad inh: inactive; eIF4E-4G inh: inactive

How did c1ccc(-c2ccc(OCCOCCn3cncn3)cc2)cc1 do in these assays?
Mcl1-Bid inh: inactive; Mcl1-Noxa inh: inactive; NCF1 inh: inactive; Bim-Mcl-1: inactive; 14-3-3 Bad inh: 73; eIF4E-4G inh: inactive

What do the screens show for `c1ccc(Cc2ccc(OCCn3cncn3)cc2)cc1`?
Mcl1-Bid inh: inactive; Mcl1-Noxa inh: inactive; NCF1 inh: inactive; Bim-Mcl-1: inactive; 14-3-3 Bad inh: inactive; eIF4E-4G inh: inactive

How did O=C1c2cccc3cccc(c23)N1Cc1ccc(F)cc1 do in these assays?
Mcl1-Bid inh: inactive; Mcl1-Noxa inh: inactive; NCF1 inh: inactive; Bim-Mcl-1: inactive; 14-3-3 Bad inh: inactive; eIF4E-4G inh: inactive

Results for COC(=O)c1c(NC(=O)CC2Nc3cc(C)c(C)cc3NC2=O)sc(C)c1C (stereo not given) ?
Mcl1-Bid inh: 62; Mcl1-Noxa inh: 64; NCF1 inh: inactive; Bim-Mcl-1: inactive; 14-3-3 Bad inh: inactive; eIF4E-4G inh: inactive

How did OCC1(CO)COC2(CCCC2)N1 do in these assays?
Mcl1-Bid inh: inactive; Mcl1-Noxa inh: inactive; NCF1 inh: 62!; Bim-Mcl-1: inactive; 14-3-3 Bad inh: inactive; eIF4E-4G inh: inactive

Results for O=C(CNCC1CCCCC1)Nc1ccccc1N1CCCCC1 ?
Mcl1-Bid inh: inactive; Mcl1-Noxa inh: inactive; NCF1 inh: inactive; Bim-Mcl-1: inactive; 14-3-3 Bad inh: 80; eIF4E-4G inh: inactive

How did CC1=CC(C)(C)Nc2ccc(C)cc21 do in these assays?
Mcl1-Bid inh: inactive; Mcl1-Noxa inh: inactive; NCF1 inh: inactive; Bim-Mcl-1: inactive; 14-3-3 Bad inh: 81; eIF4E-4G inh: inactive

What do the screens show for `CCOc1ccc(CCNS(=O)(=O)c2cnc[nH]2)cc1OCC`?
Mcl1-Bid inh: inactive; Mcl1-Noxa inh: inactive; NCF1 inh: 62; Bim-Mcl-1: inactive; 14-3-3 Bad inh: inactive; eIF4E-4G inh: inactive

Results for O=C(NCCN1CCOCC1)c1csc2c1CCCC2 ?
Mcl1-Bid inh: inactive; Mcl1-Noxa inh: inactive; NCF1 inh: 71; Bim-Mcl-1: inactive; 14-3-3 Bad inh: inactive; eIF4E-4G inh: inactive

Results for CCN(CC)CC(=O)NC12CC3CC(CC(C3)C1)C2 ?
Mcl1-Bid inh: 63; Mcl1-Noxa inh: inactive; NCF1 inh: inactive; Bim-Mcl-1: inactive; 14-3-3 Bad inh: inactive; eIF4E-4G inh: inactive

What do the screens show for `O=C(O)[C@@H](c1ccccc1)N1Cc2ccccc2C1=O`?
Mcl1-Bid inh: 98; Mcl1-Noxa inh: inactive; NCF1 inh: inactive; Bim-Mcl-1: inactive; 14-3-3 Bad inh: 92; eIF4E-4G inh: 90

How did CCOC(=O)C1=C(Cc2ccc(C)cc2)C(=O)c2ccccc2C1=O do in these assays?
Mcl1-Bid inh: inactive; Mcl1-Noxa inh: 66.7; NCF1 inh: inactive; Bim-Mcl-1: inactive; 14-3-3 Bad inh: inactive; eIF4E-4G inh: inactive

What do the screens show for `CCCCOc1ccc(C(=O)N/C(=C\c2ccc([N+](=O)[O-])cc2)C(=O)OCc2ccco2)cc1`?
Mcl1-Bid inh: inactive; Mcl1-Noxa inh: inactive; NCF1 inh: inactive; Bim-Mcl-1: 58; 14-3-3 Bad inh: inactive; eIF4E-4G inh: inactive

What do the screens show for `COc1cc(OC)cc(-c2ncc3ccccn23)c1`?
Mcl1-Bid inh: inactive; Mcl1-Noxa inh: inactive; NCF1 inh: inactive; Bim-Mcl-1: inactive; 14-3-3 Bad inh: inactive; eIF4E-4G inh: inactive

What do the screens show for `Fc1ccc(NC(=S)N2CCc3ccccc3C2)c(F)c1`?
Mcl1-Bid inh: inactive; Mcl1-Noxa inh: inactive; NCF1 inh: inactive; Bim-Mcl-1: inactive; 14-3-3 Bad inh: inactive; eIF4E-4G inh: inactive

How did COc1cc2c(cc1OC)C(c1ccccc1O)N(C1CC(=O)N(c3ccccc3)C1=O)CC2 (stereo not given) do in these assays?
Mcl1-Bid inh: inactive; Mcl1-Noxa inh: inactive; NCF1 inh: inactive; Bim-Mcl-1: inactive; 14-3-3 Bad inh: 74; eIF4E-4G inh: inactive

What do the screens show for `CSc1nnc(-c2cc3c(-c4ccccc4)nn(C)c3s2)n1C`?
Mcl1-Bid inh: inactive; Mcl1-Noxa inh: inactive; NCF1 inh: inactive; Bim-Mcl-1: inactive; 14-3-3 Bad inh: 88.6; eIF4E-4G inh: inactive

What do the screens show for `c1ccc(-c2nccc(-c3ccc4c(c3)OCO4)n2)cc1`?
Mcl1-Bid inh: inactive; Mcl1-Noxa inh: inactive; NCF1 inh: inactive; Bim-Mcl-1: inactive; 14-3-3 Bad inh: inactive; eIF4E-4G inh: inactive

How did CC(C)c1cccc(OCCCCN(C)C)c1 do in these assays?
Mcl1-Bid inh: inactive; Mcl1-Noxa inh: inactive; NCF1 inh: inactive; Bim-Mcl-1: inactive; 14-3-3 Bad inh: inactive; eIF4E-4G inh: inactive

Results for O=C(Cc1ccccc1)Nc1ccccc1N1CCOCC1 ?
Mcl1-Bid inh: inactive; Mcl1-Noxa inh: inactive; NCF1 inh: inactive; Bim-Mcl-1: inactive; 14-3-3 Bad inh: inactive; eIF4E-4G inh: inactive

How did Cc1c(C(=O)OCCOC(C)C)[nH]c2c1C(=O)CC(c1ccco1)C2 (stereo not given) do in these assays?
Mcl1-Bid inh: inactive; Mcl1-Noxa inh: inactive; NCF1 inh: inactive; Bim-Mcl-1: inactive; 14-3-3 Bad inh: inactive; eIF4E-4G inh: inactive

Results for Cc1ccc(NC(=O)c2cc(N3C(=O)C=CC3=O)ccc2Cl)cc1C ?
Mcl1-Bid inh: inactive; Mcl1-Noxa inh: 77; NCF1 inh: inactive; Bim-Mcl-1: inactive; 14-3-3 Bad inh: inactive; eIF4E-4G inh: inactive

What do the screens show for `CCOC(=O)c1c(NC(=O)c2cc(C)on2)c2cc([N+](=O)[O-])ccc2n1C`?
Mcl1-Bid inh: inactive; Mcl1-Noxa inh: inactive; NCF1 inh: inactive; 14-3-3 Bad inh: inactive; eIF4E-4G inh: inactive

How did Cc1ccc(-c2csc(C3=C(O)CN(NC(=O)c4ccc([N+](=O)[O-])cc4)C3=N)n2)cc1 do in these assays?
Mcl1-Bid inh: inactive; Mcl1-Noxa inh: inactive; NCF1 inh: inactive; Bim-Mcl-1: inactive; 14-3-3 Bad inh: inactive; eIF4E-4G inh: inactive

What do the screens show for `CCN(CC)C(=O)CSc1nc(N)c(C(=O)Nc2ccc(OC)cc2)s1`?
Mcl1-Bid inh: inactive; Mcl1-Noxa inh: inactive; NCF1 inh: inactive; Bim-Mcl-1: inactive; 14-3-3 Bad inh: inactive; eIF4E-4G inh: inactive
